The full ranking holds about 33,000 sequences; the median of “E-score (-0.5 to 0.5)” is about -0.035, and the highest 2% start at about 0.34. This is one part of a sample in which the highest values are shown more often than they occur.

The target in the assay is T1, Mot3 (UniProt P54785).
T1 sequence: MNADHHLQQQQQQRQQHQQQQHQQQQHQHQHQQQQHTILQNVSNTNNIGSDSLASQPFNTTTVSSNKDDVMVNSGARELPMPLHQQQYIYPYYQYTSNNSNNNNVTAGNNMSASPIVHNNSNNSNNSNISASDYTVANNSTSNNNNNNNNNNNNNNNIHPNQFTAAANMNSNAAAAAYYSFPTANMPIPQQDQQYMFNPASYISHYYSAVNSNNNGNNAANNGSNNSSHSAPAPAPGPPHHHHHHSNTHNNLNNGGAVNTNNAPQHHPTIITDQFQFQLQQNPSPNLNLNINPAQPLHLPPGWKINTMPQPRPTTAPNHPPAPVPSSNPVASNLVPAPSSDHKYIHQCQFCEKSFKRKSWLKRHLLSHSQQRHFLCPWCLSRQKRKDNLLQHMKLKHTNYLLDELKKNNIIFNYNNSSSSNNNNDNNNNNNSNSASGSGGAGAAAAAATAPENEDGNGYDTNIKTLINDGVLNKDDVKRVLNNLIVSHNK
The assay is described as follows: PBM E-score (8-mer binding enrichment) (E-score (-0.5 to 0.5)); higher = stronger / more preferred TF binding. Conditions: protein concentration: 200 nM; construct: GST-full length. A digest of the protocol:
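For each ungapped eight-base word taken together with its reverse complement, the Universal PBM Analysis Suite assigned an E-score. Binding data came from GST-tagged yeast transcription factors, applied at about 100-200 nM, on universal all-10-mer Agilent arrays made double-stranded by primer extension. Fluorescent anti-GST marked bound protein, and scans were normalised with masliner.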
Take GCATTCAC: the “PBM E-score” value worked out at 0.0735.
For the sequence AGGCACAT, the “PBM E-score” value was 0.49.
The value for GCGCCTTA was 0.31; that for GCTTACAA was 0.197.
For AAGACGCA, the “PBM E-score” value is -0.0452.
Regarding GGAGGCAA, the “PBM E-score” value worked out at 0.437.
With ATCCGGAG, the “PBM E-score” value was -0.0342.
As for AAATGCAC, the “PBM E-score” value is 0.0764.
Take CGGCATCA: the “PBM E-score” value is -0.0726.
Consider CCGAACAC, for which the “PBM E-score” value amounted to -0.0162.
Turning to AGGCAACA, the “PBM E-score” value worked out at 0.482.
With AAATACAC, the “PBM E-score” value was 0.37.
The value for CCACAACA was -0.0484; that for AATCTACT was -0.0291; that for TCCTGTAA was 0.338.
Consider CTCACACA, for which the “PBM E-score” value is -0.0904.
Turning to TAAACCTA, the “PBM E-score” value was -0.01.
Next, TATTTAAA: 0.231; TACATGGA: 0.346; AGTAGGAC: -0.258.
ACATGTCG: the “PBM E-score” value came to 0.246.
TGTGTTAA: the “PBM E-score” value was 0.401.
Turning to CCCTACAG, the “PBM E-score” value turned out to be -0.128.
The value for CCTGAACC was 0.206; that for ACGGTTGG was -0.106.
The value for TAAAAGGA was 0.189; that for ACCGGTAT was -0.135.
Next, ACAGCTGT: -0.0347; GAATACTC: -0.0747.
Take CCTCTTGC: the “PBM E-score” value was 0.0662.
Turning to AGCATGGC, the “PBM E-score” value amounted to 0.0473.
For CCTAGGCA, the “PBM E-score” value amounted to 0.459.
As to ATACATCA, the “PBM E-score” value came to 0.16.
For the sequence AGGCCTCA, the “PBM E-score” value was -0.247.
The value for GAATACAA was 0.214; that for CCCGACGC was -0.262; that for TGGGTACA was 0.0297.
The value for AATACACT was 0.259; that for CCACATGA was 0.0141.
In the case of AGGCCTGA, the “PBM E-score” value was -0.288.
Turning to GAAGGTAC, the “PBM E-score” value was 0.438.
Next, GTCTACAC: 0.275; CAGAAACA: 0.0657; CCGTGTAG: 0.367.
The value for ATTACATA was 0.406.
As to CAGGTCGA, the “PBM E-score” value is 0.148.
Next, TCTAGGAA: 0.315.
Next, GGAAACGA: 0.0799; GGTAGGCA: 0.473; CTACACGC: 0.356.
Next, ATAGGCAA: 0.486; ACCAGGCT: -0.06; AAGCACAT: 0.0905.
As to ATTACGCA, the “PBM E-score” value is 0.354.
The value for ACTGTGTA was 0.349; that for GTTAGCCA was -0.136; that for CTGTTTAC was 0.28.
In the case of AATTACCC, the “PBM E-score” value stood at -0.0825.
In the case of ACGTTCCG, the “PBM E-score” value was -0.144.
As to CAGAAAAG, the “PBM E-score” value came to -0.0566.
Take ACTACATC: the “PBM E-score” value is 0.173.
As for TGCCTCCA, the “PBM E-score” value was 0.404.
Take ACTAGCAG: the “PBM E-score” value worked out at 0.109.
The value for AGCACCGG was -0.32; that for CACACGTA was 0.208.
For AGTTAGAT, the “PBM E-score” value is 0.0673.
The value for CACGTGTC was 0.183.
Next, TATTTAGA: 0.184; GAGAAATC: -0.077; TACATATA: 0.317.
Consider CTCAGGCA, for which the “PBM E-score” value came to 0.462.
The value for CGCAGGCG was 0.17.
In the case of ACGTAATG, the “PBM E-score” value was determined as 0.348.
As for CATAGGAA, the “PBM E-score” value was 0.231.
The value for GGGCGTAA was 0.135; that for CAGACACC was -0.0175; that for TGCTTCAA was 0.0489.
Next, CGTGTGCC: 0.23; CAAGGTAC: 0.376; ACTGTGCC: 0.265.
Next, AGGCACCA: 0.492; GATGTCGA: 0.215.
CTAGACTA: the “PBM E-score” value is -0.24.
AGACGATC: the “PBM E-score” value is -0.288.
The value for GCGTTTCC was 0.0476; that for GCCCTAGC was -0.184.
GGTGCCTA: the “PBM E-score” value is 0.492.
Next, AACTCTCT: -0.19; GCTGTTTA: -0.0345; ACCGTGCC: 0.336.
In the case of GATTGTCC, the “PBM E-score” value turned out to be -0.0522.
Next, GTGTGTTA: 0.348.
Next, ATCGGACA: -0.0499; CTAGATAC: -0.0863; GATGTAAC: 0.175.
Regarding GTATGCTA, the “PBM E-score” value was -0.0526.
Take ATGTTACC: the “PBM E-score” value was 0.237.
For the sequence TAATGTAA, the “PBM E-score” value was 0.354.
The value for AAGGCATC was 0.381.
Next, CGCACGCA: -0.03.
In the case of CTGAACAG, the “PBM E-score” value was found to be -0.0714.
The value for ATGGAGGA was 0.0248; that for CATGTCGC was 0.175; that for CTCGAGAG was -0.177.
For the sequence CAGCCCGG, the “PBM E-score” value was found to be -0.239.
Turning to GCGGTCAA, the “PBM E-score” value stood at -0.0964.
On to CGGAAACA, for which the “PBM E-score” value is 0.0963.
Next, ATGACCAG: 0.199; ACCTCAGC: -0.124.
As to CCTTCAAC, the “PBM E-score” value was determined as 0.247.
The value for ACCTCTTG was -0.0648.
AGAGGCGA: the “PBM E-score” value is -0.227.
The value for GAATGTAA was 0.295.
On to ACAACTAG, for which the “PBM E-score” value was -0.0235.
Turning to AGGACACG, the “PBM E-score” value was 0.071.
Next, CGCTAACG: -0.0607; CCTGTAAG: 0.282.
With CTAACTCC, the “PBM E-score” value was found to be -0.141.
The value for AGAAGGCA was 0.475.
Consider GTCGCAAA, for which the “PBM E-score” value amounted to 0.0742.
AAAGGTTC: the “PBM E-score” value is 0.12.
Take GCGCTCCA: the “PBM E-score” value was determined as -0.136.
Next, ACTATCCA: -0.204; CTATGCAA: 0.0284.
As to TAGCGGAA, the “PBM E-score” value turned out to be -0.15.
For the sequence TGATTACA, the “PBM E-score” value is 0.311.
The value for CCCTCTCG was -0.33.

Values taken from the supplement of paper PMC3334620.
